MITF inh: blocks human microphthalmia-associated transcription factor. O75030. AlphaScreen MITF homodimerization, bead proximity signal. inhibition, % at 2.6 µM. 0.91% of 650,000 active. AID 1259374; in the data active means inhibition above about 50%;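 further: 0% = vehicle wells with protein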
Target sequence (O75030 whole entry, looked up): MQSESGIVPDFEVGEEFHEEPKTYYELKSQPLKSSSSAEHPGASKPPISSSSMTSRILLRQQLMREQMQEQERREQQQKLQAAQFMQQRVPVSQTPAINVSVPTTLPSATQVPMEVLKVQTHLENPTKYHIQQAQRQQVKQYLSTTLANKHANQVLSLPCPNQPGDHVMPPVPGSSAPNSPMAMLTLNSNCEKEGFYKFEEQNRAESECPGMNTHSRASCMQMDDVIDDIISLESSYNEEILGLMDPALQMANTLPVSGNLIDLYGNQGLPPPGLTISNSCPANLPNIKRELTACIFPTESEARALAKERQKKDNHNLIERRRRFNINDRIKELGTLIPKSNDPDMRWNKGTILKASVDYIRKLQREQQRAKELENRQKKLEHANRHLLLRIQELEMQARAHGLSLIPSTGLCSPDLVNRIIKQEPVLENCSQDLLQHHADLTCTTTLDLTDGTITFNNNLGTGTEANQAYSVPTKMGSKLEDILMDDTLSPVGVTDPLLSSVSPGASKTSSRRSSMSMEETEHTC
FBW7 act: activators of human E3 ligase FBW7. Q969H0. AlphaScreen FBW7–phospho-cyclin E peptide binding, activator screen. normalized activity (activation), % at 26.1 µM. 0.13% of 650,000 active. AID 1259310; in the data active means normalized activity above about 1.9%;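 further: purified mutant Fbw7 with reduced substrate affinity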
TEAD-YAP inh: TEAD-YAP interaction inhibition; HEK-TIYL cells, TEAD-Gal4/YAP UAS-luciferase luminescence; inhibition, % at 9.12 µM; 1.4% of 640,000 active; AID 1259422; in the data active means inhibition above about 32%;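 further: 0% = median of test compound wells and 100% = reference inhibitor wells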
GPR151 activ: activators of human GPR151; Q8TDV0; PathHunter beta-arrestin GPR151 cells, luminescence; activation, % at 11.2 µM; 1% of 650,000 active; AID 1508602; in the data active means activation above about 4.9%;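 further: 0% = median of compound wells and 100% = cells with positive control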
GPR151 conf act: human GPR151 activation, confirmation screen | 6,700 tested, under 10 active | GPR151 PathHunter beta-arrestin cells, luminescence, 90 min; % of EA-reagent control over plate median | AID 1508609 | activation, % at 11.2 µM | shares compounds with GPR151 activ;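 active means mean percent activation across replicates above the confirmation screen cutoff of 4.91%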
GPR119 counter: activates human GPR119 in a GPR151 counter-screen | shares compounds with GPR151 activ | activation, % at 11.2 µM | 0.3% of 6,700 active | GPR119 PathHunter beta-arrestin cells, luminescence, 90 min; 0 = compound-well median, 100 = enzyme-acceptor control;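 active means mean percent activation in the counterscreen above 29.09%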;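 further: counterscreen on off-target GPR119 to flag nonselective hits from the GPR151 activator screen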
* marks the source's active call; other numbers are inactive results; x = no result given; ! = a repeat was not active. Rows were chosen to be rich in hits. Some 3.5% of all compounds tested hit in one or more screens of this group.

SMILES	MITF inh	FBW7 act	TEAD-YAP inh	GPR151 activ	GPR151 conf act	GPR119 counter
CN1C(=O)C2CCCN2S(=O)(=O)c2ccccc21 (stereo not drawn)	-7	0	-6	1	x	x
Cc1cc(C)nc(/N=C/c2nc(-c3ccc(Br)cc3)oc2O)c1	13	0	8	-2	x	x
C=Cc1ccc(Cn2c(C(=O)OC)c(NC(C)=O)c3c(C)c(C)sc32)cc1	-2	0	-2	5.4*	0	-15
N#Cc1ccc(OCC(=O)N2C(=O)c3ccccc3S2(=O)=O)cc1	1	0	9	0	x	x
O=C(O)CN1C(=O)c2cccc3c(Cl)cc(Cl)c1c23	-1	0	0	6.1*	0	2
Cc1ccc(-c2csc3nnc(SCC(=O)N4CCOCC4)n23)cc1	8	1	0	5.0*	1	-1
O=C(COC1C(C2COC3(CCCCC3)O2)OC2OC3(CCCCC3)OC21)NNC(=O)c1cccc(F)c1 (stereo not drawn)	13	0	16	-2	x	x
Cc1ccc(-c2cnc3ccccc3n2)cc1NC(=O)CNC(=O)c1ccccc1	3	0	-12	0	x	x
O=C(Nc1ccccc1)Nc1ccc2c(c1)OCCO2	5	0	-3	3	x	x
CC(=O)Nc1ccc(Nc2nc(Nc3ccc(N4CCOCC4)cc3)nc3c2ncn3C(C)C)cc1	4	0	22	3	x	x
COc1ccc(CCNc2nc(NC(C)(C)CO)nc(N3CCCC3)n2)cc1OC	15	0	-2	-1	x	x
O=C(O)C1CCCCN1S(=O)(=O)c1ccc(Cl)cc1 (stereo not drawn)	6	0	3	1	x	x
COc1ccc(-c2csc(N)n2)c(F)c1	0	0	-33	0	x	x
C/C(=C/C(=O)c1ccc(Cl)cc1)Nc1cccc(O)c1	12	0	-9	5.8*	-1	-10
CCOc1ccc(NC(=O)COc2ccc(Cl)c(C)c2)cc1	0	1	4	-1	x	x
Cc1cc(C)c(NC(=O)C23CC4CC(CC(C4)C2)C3)c(C)c1	6	0	-10	1	x	x
CC1CCCC(C)N1CC(O)COc1ccc(N)cc1 (stereo not drawn)	-2	0	7	4.9*	0	-5
N#C/C(=C\c1cccs1)C(=O)Nc1ccc([N+](=O)[O-])cc1Br	7	0	0	6.4*	1	6
CC1CC(OC(=O)C(O)c2ccccc2)CC(C)(C)C1 (stereo not drawn)	-9	0	1	6.6*	1	-2
O=C(Nc1c2c(nn1-c1ccc([N+](=O)[O-])cc1)CSC2)c1ccc(Br)o1	8	0	14	5.2*	-1	-4
COc1cc(Nc2nc(SCC(=O)c3ccccc3)nc3ccccc23)cc(OC)c1	-3	0	4	6.9*	1	16
CC1Cc2ccccc2N1C(=O)Nc1ccc(F)cc1 (stereo not drawn)	11	1	-7	5.5*	-1	-20
COc1cccc(N2C(=O)NC(=O)/C(=C/c3c(OC)ccc4ccccc34)C2=O)c1	-11	0	3	-1	x	x
Cc1cccc(OCC(=O)Nc2nnc(S(=O)(=O)N3CCc4ccccc43)s2)c1	-4	0	-2	6.1*	0	-6
COc1cccc(-n2c(SCC(=O)N3CCc4ccccc43)nnc2-c2cccnc2)c1	0	0	2	0	x	x
SMILES	MITF inh	FBW7 act	TEAD-YAP inh	GPR151 activ	GPR151 conf act	GPR119 counter
COc1ccc(/C=C2\C(=O)NC(=O)N(c3ccccc3OC)C2=O)cc1	-4	0	-3	4.9*	0	10
O=C(Nc1ccc([N+](=O)[O-])cc1)C1CC1	5	0	8	7.5*	1	-7
O=C(/C=C/c1ccccc1[N+](=O)[O-])N1CCCc2ccccc21	11	-1	-26	1	x	x
COc1ccc(-c2nnc(SCC(=O)Nc3ccc(Cl)cc3C)o2)cc1	-22	0	21	0	x	x
CCOC(=O)c1ccc(NC(=O)CNC(=O)c2ccccc2)cc1	7	1	2	15*	-2	-4
COc1ccccc1C(=O)NC(=O)CSc1cccc[n+]1[O-]	-12	0	4	-1	x	x
N#C/C(=C/c1ccc(F)cc1)c1ccc(C#N)cc1	10	0	-8	8.3*	0	1
CCOC(=O)N1CCN(C(=O)c2ccccc2OC)CC1	6	0	2	0	x	x
CCC(=O)Nc1ccc(C2=Nn3c(nnc3-c3ccccc3F)SC2)cc1	17	1	-1	1	x	x
O=C1C(CCCNC(=S)NC2CCCCC2)NC(=S)N1C1CCCCC1 (stereo not drawn)	9	0	4	9.8*	0	-9
CCOC(=O)c1ccc(NC(=S)Nc2ccccn2)cc1	16	0	-43	5.0*!	1	15
O=[N+]([O-])c1ccc(Sc2nnnn2-c2ccccc2)c([N+](=O)[O-])c1	3	0	-9	-1	x	x
COc1ccc(/C=C2\SC(=O)N(CC(=O)Nc3ccc(F)cc3)C2=O)cc1O	-8	0	1	6.2*	1	10
O=C(O)C12C[C@H]3C[C@@H](C1)CC(n1ncc(Nc4cccc(F)c4)c(Cl)c1=O)(C3)C2	-4	0	-8	-1	x	x
COc1ccccc1/C(O)=C/c1nc2cc([N+](=O)[O-])c([N+](=O)[O-])cc2[nH]c1=O	-9	0	-6	0	x	x
CC1=C(C(=O)OCCOc2ccccc2)C(c2cccc(O)c2)C2=C(CC(c3ccccc3)CC2=O)N1 (stereo not drawn)	8	2	6	14*	0	8
COC(=O)c1cc(NC(=O)c2ccc(N3CC4CC(C3)c3cccc(=O)n3C4)c(NC(=O)Nc3ccccc3)c2)cc(C(=O)OC)c1 (stereo not drawn)	-2	0	-12	6.7*	1	8
CC(=O)C1=C(O)C(=O)N(CCN2C(=O)C(O)=C(C(C)=O)C2c2ccccc2)C1c1ccccc1 (stereo not drawn)	0	0	-3	1	x	x
COc1ccc(C=O)cc1CSc1ccccn1	9	0	12	5.3*	-1	-6
O=C(N/N=C/c1c(Cl)cccc1Cl)c1ccco1	7	0	-26	-1	x	x
COc1ccc(NC(=O)CN2C(=O)CC(c3ccccc3)Sc3ccccc32)cc1OC (stereo not drawn)	-4	1	1	7.4*	1	-3
CCOC(=O)N1CCN(Cc2cccc(OC)c2OC)CC1	-10	0	13	0	x	x
CC(=O)Nc1ccc(NC(=O)CCn2c(=S)oc3ccccc32)cc1	8	1	-2	0	x	x
Cc1[nH]c(-c2ccc(F)cc2)cc1C(=O)N1CCOCC1	-8	0	-12	5.8*	0	0
O=C1c2cccnc2C(=O)N1CCc1ccc(S(=O)(=O)NC2CCCC2)cc1	5	0	7	-1	x	x

Source: PubChem BioAssay (The Scripps Research Institute Molecular Screening Center)
